This passage reports Potency and cell number change results from PubChem BioAssay AID2685 (National Center for Advancing Translational Sciences (NCATS), 2010).

SMILES strings stand for the structures. The campaign covered roughly 320,000 compounds. About 2,100 (0.66%) were called active. About 53% were inconclusive and are not listed. Calls follow the shape of the dose curve; as a rule, active = well fitted inhibition curve with a large enough effect in the signal ratio, with a control signal flat (not every such curve was filed as active); inconclusive = small, poorly fitted or top-dose-only effect, or effect the other way, or a change in a side signal; inactive = flat fitted curve, though single readings scatter; the % refers to the signal ratio. What follows is part of a selection rich in actives, with near analogues and random picks from the rest.
Potency is read from the fitted curve at half-maximal effect.

The assay is described as follows: qHTS Assay for Lipid Storage Modulators in Drosophila S3 Cells.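 As to cell number change: cells counted by Cell Tracker Red CMTPX staining in the red channel.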 The following applies: BODIPY lipid droplet fluorescence, 18-24 h, cells fed with added oleic acid; cell number change: measured here: cell count max response; series mostly up to 46.1 µM. In short, it runs like this: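 Drosophila S3 cells got compounds at several concentrations plus oleic acid (400 uM solution). Laser-scanning cytometry with 488 nm excitation read lipid droplets at 500-530 nm and cells at 575-640 nm. Percent activity was relative to 20 uM Triacsin C.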
On the technique in general: In qHTS, concentration-response curves come from the screen itself.
As for `COc1ccc(C)cc1S(=O)(=O)N(CC(=O)Nc1cccc([N+](=O)[O-])c1)c1cc(C)cc(C)c1`, the Potency result is “inactive”.
`NC(=S)N/N=C\c1ccccc1OCc1ccccc1`: the Potency result was “inactive” and the cell number change turned out to be 0.634%.
On to `Cc1ccc2occ(/C=N/NC(=O)c3ccccc3Br)c(=O)c2c1`, for which the Potency entry was “inactive”.
Consider `Cc1ccc(N=Cc2ccc(O)cc2O)cc1F`, for which the Potency result is “inactive”.
For `COc1ccc(CCNC(=O)CCCn2c(=O)c3cccn3c3cccnc32)c(OC)c1`, the Potency was 16.4 µM (active) and the cell number change was determined as -19.3%.
Consider `Cc1ccc(C(=O)CCC(=O)OCc2nnc(-c3ccccc3)o2)cc1`, for which the Potency result was “inactive”.
Consider `Cc1cccc(NC(=O)Cn2c(=O)n(CCC(=O)NC3CCCC3)c(=O)c3ccccc32)c1`, for which the Potency result was “inactive”.
Take `CC1(C)CSC(=NCCc2ccccc2)N1C(=O)c1ccc(C#N)cc1`: the Potency is 1.3 µM (active) and the cell number change was -0.734%.
Regarding `CN(C(=O)C1CCC(=O)N(Cc2ccccc2F)C1)C1CCOCC1` (centres undefined), the Potency entry was “inactive” and the cell number change was 7.76%.
On to `Cc1ccc(Nc2cc(C)nc3ncnn23)c(Cl)c1`, for which the Potency result was “inactive” and the cell number change was 1.99%.
As to `O=C(O)CSc1ncnc2nc[nH]c12`, the Potency was 20.6 µM (active) and the cell number change is 2.03%.
For `CCCCc1c(O)nc(SCC(=O)c2ccccc2)n(-c2ccccc2OC)c1=O`, the Potency entry was “inactive” and the cell number change is 11.3%.
For the compound `CN(C)S(=O)(=O)c1ccc(N2CCCC2)c(C(=O)Nc2ccccc2OC(F)F)c1`, the Potency result is “inactive” and the cell number change is 29.4%.
For `O=C(COc1ccccc1[N+](=O)[O-])Nc1cc(C(=O)O)cc(C(=O)O)c1`, in that order: “inactive” and -6.55%.
In the case of `O=C(Nc1cccc(Cl)c1)c1cc2c(=O)n3ccccc3nc2s1`, the Potency result was “inactive” and the cell number change was 1.29%.
For `COc1cc2c(cc1OC)C1Cc3ccc(OC)c(OC)c3C[N+]1([O-])CC2` (centres undefined), in that order: “inactive” and 8.62%.
As for `O=C(c1ccc(Cl)c(F)c1F)N1CCCC1`, the Potency entry is “inactive”.
On to `Cc1nc(CNC(=O)CC2C(=O)NCCN2Cc2ccc(F)cc2)cs1` (centres undefined), for which the Potency entry is “inactive” and the cell number change was 20.2%.
With `O=C(NCCCn1ccnc1)c1cc2cc([N+](=O)[O-])ccc2oc1=O`, the Potency entry was “inactive” and the cell number change is 15.7%.
As for `Cc1nonc1C(=O)N/N=C/c1cc2c(cc1Br)OCO2`, the Potency entry is “inactive” and the cell number change stood at 13%.
Take `CC(=O)Nc1ccc(NC(=O)Cn2c(=O)n(-c3ccc(C)cc3)c(=O)c3oc4ccccc4c32)cc1`: the Potency entry is “inactive” and the cell number change was -4.98%.
On to `O=C1CC(c2ccco2)CC(O)=C1C=Nc1cc(Cl)cc(Cl)c1` (centres undefined), for which the Potency was 25.9 µM (active) and the cell number change worked out at 13.6%.
As for `Cn1c(N2CCN(C(=O)Nc3ccc(F)cc3)CC2)nc2ccccc21`, the Potency entry is “inactive” and the cell number change is 17.1%.
As to `Cc1ccc(N2C(=O)C3C(C2=O)N2CCCN2C3c2ccccc2)cc1C` (centres undefined), the Potency entry is “inactive” and the cell number change is 7.85%.
Turning to `COC(CNC(=O)c1ccc(N2CCC3(CC2)OCCO3)c([N+](=O)[O-])c1)OC`, the Potency result is “inactive” and the cell number change turned out to be -9.81%.
As for `CCOc1cccc(C(=O)Nc2ccc3ccccc3c2)c1`, the Potency result is “inactive” and the cell number change is 17.9%.
For `CCn1c(=O)n(CC)c2cc(N3CCCC3)c(NC(=O)c3cc(Cl)ccc3OC)cc21`, the Potency was 5.8 µM (active) and the cell number change amounted to -12.8%.
With `COc1ccc(OC)c(NC(=O)CCCNC(=O)Cn2cnc3sc(C)c(C)c3c2=O)c1`, the Potency is 3.66 µM (active) and the cell number change is 10.8%.
In the case of `COCCN(C(=O)CSc1nc2ccc(C)cc2[nH]1)c1c(N)n(Cc2ccccc2)c(=O)[nH]c1=O`, the Potency result was “inactive” and the cell number change was -11.3%.
On to `COc1ccc(CNC(=O)COC(=O)c2cc3ccccc3o2)cc1`, for which the Potency result was “inactive”.
With `O=C(NNC(=O)c1ccc2ccccc2c1O)Nc1ccc(F)cc1`, the Potency entry was “inactive” and the cell number change was determined as 22.7%.
Regarding `CCOC(=O)C1(CC2CC2)CCN(C(=O)c2cc(C3CC3)nc3ccccc23)CC1`, the Potency is 25.9 µM (active) and the cell number change worked out at -20.4%.
With `CC(=O)N1c2ccc(S(=O)(=O)N(C)CC(=O)NC3CCCCC3C)cc2CC1C` (centres undefined), the Potency entry was “inactive”.
`COc1ccccc1NS(=O)(=O)c1ccc(C(=O)NCC(c2ccco2)N(C)C)cc1` (centres undefined): the Potency result was “inactive” and the cell number change was determined as -9.2%.
On to `Cc1ccnc(NC(=O)c2ccc(Br)s2)c1`, for which the Potency result is “inactive” and the cell number change is 12.2%.
For `COc1ccc(NC(=O)/C(C#N)=C/c2cccnc2)c(OC)c1`, the Potency entry was “inactive” and the cell number change is -14.9%.
As for `CCOc1ccc(/C=C2/Sc3ccc(C(=O)N4CCOCC4)cc3N(C)C2=O)cc1OC`, the Potency is 20.6 µM (active) and the cell number change was determined as -3.07%.
`CCC(=O)Nc1ccc2oc(-c3cccnc3)nc2c1`: the Potency entry is “inactive” and the cell number change is 17.6%.
Consider `Cc1cc(-c2csc(N)n2)c(C)n1CCc1ccccc1`, for which the Potency entry is “inactive” and the cell number change is -18.9%.
In the case of `Cc1ccc(C2CC(C(F)F)n3ncc(C(=O)Nc4c(C)nn(Cc5c(F)cccc5Cl)c4C)c3N2)cc1` (centres undefined), the Potency entry was “inactive” and the cell number change was 11%.
As for `Cn1c2ccc(Br)cc2c2nnc(SCC(=O)O)nc21`, the Potency entry is “inactive”.
On to `O=C(CS(=O)(=O)c1ccccc1)N1CCCCC1`, for which the Potency entry is “inactive” and the cell number change was 17.3%.
For `Cc1cc(NS(=O)(=O)c2c(C)[nH]c(=O)[nH]c2=O)ccc1Br`, the Potency result was “inactive”.
Consider `O=C(Nc1cccc2ccccc12)N1CCN(c2ncccn2)CC1`, for which the Potency result is “inactive” and the cell number change was 15%.
Turning to `CC1CCN(C(=O)c2[nH]cnc2C(=O)NCC(=O)OCc2ccccc2)CC1`, the Potency result is “inactive” and the cell number change came out at 12.3%.
As for `COC(=O)CNC(=O)c1cc(OC)cc(OC)c1`, the Potency result is “inactive” and the cell number change was 7%.
On the same counts, the results for `CCCn1c(=O)c2sccc2n2c(CCCC(=O)NC3CCN(Cc4ccccc4)CC3)nnc12` are “inactive” and 6.65%.
As for `N#CC(C(=O)Nc1ccccc1)=C1CCCCC1`, the Potency result was “inactive”.
Turning to `COc1ccccc1NC(=O)CCNC(=O)c1ccc(C)cc1`, the Potency entry was “inactive”.
In the case of `COc1ccc(CN2CCCC(C(=O)N3CCCCC3)C2)c(OC)c1` (centres undefined), the Potency is 18.4 µM (active) and the cell number change is -9.62%.
For the compound `CC1CC(c2ccccc2)=Nc2ccccc2N1` (centres undefined), the Potency was 0.82 µM (active) and the cell number change was 13.7%.
On the same counts, the results for `O=C(c1cccc(Cl)c1)N1CCC(N2CCC(C(=O)N3CCOCC3)CC2)CC1` are “inactive” and -7.23%.
On to `Cc1ccc(Cc2cnc(NC(=O)C3CCCO3)s2)cc1` (centres undefined), for which the Potency is 2.06 µM (active) and the cell number change is 15.9%.
For the compound `CC(NC(=O)COC(=O)CNC(=O)c1ccc(-c2ccccc2)cc1)c1ccccc1` (centres undefined), the Potency result was “inactive” and the cell number change turned out to be 0.973%.
As for `CC(=O)c1cccc(NC(=O)c2cccc(S(=O)(=O)N3CCOCC3)c2)c1`, the Potency entry is “inactive” and the cell number change was 0.952%.
For `Cc1[nH]c(C)c(S(=O)(=O)NCCc2ccccc2)c1C(=O)N1CCCCC1`, in that order: 11.6 µM (active) and -13.9%.
On the same counts, the results for `O=C(NCCc1ccccc1)C1CCN(C(=O)Nc2ccccc2)CC1` are “inactive” and -33.1%.
Turning to `COC(=O)[C@H](CC(C)C)NC(=O)NC1CCCCC1C` (some centres undefined), the Potency is 25.9 µM (active) and the cell number change is -4.34%.
Regarding `CC(NC(=O)CSc1n[nH]c(=O)n1C1CC1)C12CC3CC(CC(C3)C1)C2` (centres undefined), the Potency result is “inactive” and the cell number change is 7.42%.
Turning to `NS(=O)(=O)c1ccc(CNc2ncnc3sccc23)cc1`, the Potency entry was “inactive” and the cell number change was -15.1%.
On to `Cc1cc(NC(=O)Nc2cccc([N+](=O)[O-])c2)no1`, for which the Potency entry is “inactive”.
